The text below walks through data of PubChem BioAssay (NCI).

Molecules are shown by their SMILES. About 79,000 compounds went through this panel and 15% of them were active in at least one assay; those are over-represented in the sample as a whole. Unmarked numbers belong to inactive results. Activity calls are given as the source filed them. Rule as the data show it: active = growth inhibition above about 70%; inactive = the rest.

Assay [1] in a line: NCI Yeast Anticancer Drug Screen. Data for the rad50 strain (AID 155).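 Also: 0% = growth of vehicle-only cultures of the same strain.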 As to conditions: S. cerevisiae rad50 strain growth inhibition; at 50.0 µM; active compounds read high. The gist of the method: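 DNA repair mutant yeast, compound exposure, growth read-out; inhibition is taken relative to vehicle.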
Assay [2] in a line: NCI Yeast Anticancer Drug Screen. Data for the mec2-1 strain (AID 157). The conditions noted are these: S. cerevisiae mec2-1 strain, at 50.0 µM, active compounds read high. The gist of the method: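 Strain: mec2-1 (DNA repair/cell cycle alteration). Compound exposure, then growth measured; inhibition expressed relative to vehicle.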
A short description of assay [3]: NCI Yeast Anticancer Drug Screen. Data for the sgs1 mgt1 strain (AID 161).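 Also: 0% = growth of cultures given vehicle only.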 As to conditions: S. cerevisiae sgs1 mgt1 strain, at 50.0 µM, active compounds read high. The gist of the method: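 Read-out: growth inhibition vs vehicle controls. Cells: mutant yeast strain deficient in DNA damage repair.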
Assay [4] in a line: NCI Yeast Anticancer Drug Screen. Data for the cln2 rad14 strain (AID 165).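 Also: 0% = growth equal to vehicle treated cultures.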 The conditions noted are these: S. cerevisiae cln2 rad14 strain, at 50.0 µM, active compounds read high. An outline of the steps:
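Compounds are applied to the cln2 rad14 yeast strain, and growth is then compared with that of vehicle-treated cultures to give inhibition.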

Assay [5] is described as follows: NCI Yeast Anticancer Drug Screen. Data for the bub3 strain (AID 167). The conditions noted are these: S. cerevisiae bub3 mutant strain, at 50.0 µM, active compounds read high. The gist of the method: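 In this screen, a yeast mutant lacking normal mitotic checkpoint function is challenged with compound. Relative growth versus vehicle gives the inhibition value.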
Assay [6] is described as follows: NCI Yeast Anticancer Drug Screen. Data for the mlh1 rad18 strain (AID 175). As to conditions: S. cerevisiae mlh1 rad18 strain growth inhibition; at 50.0 µM; active compounds read high. An outline of the steps:
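Read-out is yeast growth inhibition, calculated against vehicle-only controls. The compound was applied to a strain engineered with DNA damage repair alterations.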

For `CCOC(=O)c1nc2ccc(OC)cc2c2c1Cc1ccccc1-2`, the growth inhibition is -8.55% in assay [1]; -20.9% in assay [2]; -22.1% in assay [3]; 8.3% in assay [4]; 0.55% in assay [5]; -24.4% in assay [6].
Regarding `COc1ccc(N2C(=O)[C@@H](N=[N+]=[N-])[C@@H]2[C@H]2COC(C)(C)O2)cc1`, the growth inhibition in assay [1] is 1.95%; in assay [2], -14.3%; in assay [3], 1.3%; in assay [4], 5%; in assay [5] it was 3.35%; in assay [6], 9%.
For `CCOC(=O)c1nc2ccccc2nc1Nc1ccc(F)cc1`, the growth inhibition was -2.35% in assay [1]; -7.5% in assay [2]; 1.75% in assay [3]; 1.05% in assay [4]; -21.1% in assay [5]; -38% in assay [6].
On to `Cc1ccc(C(=O)c2ccccc2Cc2ccc3ccccc3c2)cc1`, for which the growth inhibition in assay [1] was 13.8%; in assay [2], 0.8%; in assay [3], 6.3%; in assay [4] it was 1.35%; in assay [5], 61.2%; in assay [6] it was -0.25%.
As to `BrCc1cccc2cccc(CBr)c12`, the growth inhibition in assay [1] was -5.35%; in assay [2], 17.4%; in assay [3] it was 10.4%; in assay [4] it was -10.5%; in assay [5], 9.05%; in assay [6], 2.65%.
`O=C(CCCCc1ccccc1)NO`: the growth inhibition in assay [1] is 25.4%; in assay [2], 18.8%; in assay [3] it was 14.4%; in assay [4], 15.8%; in assay [5] it was -5.5%; in assay [6] it was 33.5%.
Consider `O=C(/C=C\c1ccccc1)OCC(=O)c1ccc(-c2ccccc2)cc1`, for which the growth inhibition in assay [1] is -20.1%; in assay [2], -2.3%; in assay [3], 1.9%; in assay [4] it was -34.3%; in assay [5], 1.1%; in assay [6] it was 4.4%.
As for `O=c1[nH]c(-c2ccncc2)nnc1-c1ccc(Cl)cc1`, the growth inhibition is -4.4% in assay [1]; -8.1% in assay [2]; -11.5% in assay [3]; -26.9% in assay [4]; 2.15% in assay [5]; -14.1% in assay [6].
For the compound `O=c1cc(Nc2ccc(Cl)cc2)[nH]c(=O)[nH]1`, the growth inhibition in assay [1] was -1.45%; in assay [2] it was -5.45%; in assay [3], -5.55%; in assay [4], -61.9%; in assay [5], 6.2%; in assay [6] it was -7.65%.
Turning to `CCNc1ncnc2c1cnn2C1CCCCC1`, the growth inhibition was 5.3% in assay [1]; -7.15% in assay [2]; -5.85% in assay [3]; -35.9% in assay [4]; 0.5% in assay [5]; -2.5% in assay [6].
In the case of `CCn1c(S)c(N=NC(=S)c2ccc3ccccc3n2)c2ccccc21`, the growth inhibition in assay [1] was 46%; in assay [2] it was 18.9%; in assay [3], 27.8%; in assay [4], 23.4%; in assay [5], 17.4%; in assay [6], 11.5%.
With `Clc1cccc(C2N3CCCCC3[C@@H]3c4[nH]c5ccccc5c4CCN23)c1` (some centres not stated), the growth inhibition in assay [1] is -0.75%; in assay [2] it was -1.85%; in assay [3], -1.95%; in assay [4], 3.1%; in assay [5], 10.9%; in assay [6], 1.7%.
For `OC(C/C(=N\Nc1ccccc1)c1ccc(Br)cc1)(C(F)(F)F)C(F)(F)F`, the growth inhibition in assay [1] is 67.2%; in assay [2], 97% (active); in assay [3] it was 88.8% (active); in assay [4], 85.7% (active); in assay [5] it was 44.9%; in assay [6] it was 96.5% (active).
`COc1ccc(C(=O)NC(=S)Nc2cc(C(F)(F)F)ccc2Cl)cc1`: the growth inhibition in assay [1] is -18.6%; in assay [2], 0.1%; in assay [3] it was -11.2%; in assay [4] it was 84.8% (active); in assay [5] it was -3.8%; in assay [6] it was 11.7%.
With `O=C(CC(C(=O)c1cccs1)c1ccsc1)c1cccs1` (configuration not stated), the growth inhibition in assay [1] is -23.8%; in assay [2] it was -22.6%; in assay [3], 0.85%; in assay [4], 21%; in assay [5], 25.8%; in assay [6], -38.7%.
With `CC(C)C1NC(=O)NC1=O` (configuration not stated), the growth inhibition is -4% in assay [1]; -23.2% in assay [2]; -3.7% in assay [3]; 10.7% in assay [4]; 0.65% in assay [5]; -4.4% in assay [6].
As to `O=C(/C=C/c1ccc(OCCSCCCCCCCCCCSCCOc2ccc(/C=C/C(=O)c3ccc(Cl)cc3)cc2)cc1)c1ccc(Cl)cc1`, the growth inhibition is -26.9% in assay [1]; -25.1% in assay [2]; -21.9% in assay [3]; 13.7% in assay [4]; -8.95% in assay [5]; -29.9% in assay [6].
As for `COc1c2c(c(Cc3c4c(c(OC)c5c3OCO5)OC(C)C4)c3c1OCO3)CC(C)O2` (configuration not stated), the growth inhibition was 24.1% in assay [1]; 2.35% in assay [2]; 5.65% in assay [3]; 6.05% in assay [4]; -10.1% in assay [5]; -7.3% in assay [6].
Take `CS(=O)(=O)OC1C(OCc2ccccc2)OC(CO)C(O)C1O` (configuration not stated): the growth inhibition in assay [1] is -6.1%; in assay [2], 2.15%; in assay [3], -10.1%; in assay [4] it was -55.6%; in assay [5], -1.6%; in assay [6] it was 0.55%.
Consider `CC(=O)OCC1OC(OC(C)=O)C(N)C(OC(C)=O)C1OC(C)=O` (configuration not stated), for which the growth inhibition in assay [1] is 2.15%; in assay [2], 11.8%; in assay [3] it was 11.9%; in assay [4] it was 9.05%; in assay [5], -15.9%; in assay [6] it was 19.4%.
`C=CCn1c(=O)cc[nH]c1=S`: the growth inhibition in assay [1] is -11.6%; in assay [2] it was -13.2%; in assay [3], -24.7%; in assay [4], 3.4%; in assay [5], -1.05%; in assay [6], -21.2%.
For the compound `CC(SC(C)c1ccccc1)c1ccccc1` (configuration not stated), the growth inhibition in assay [1] was -5.8%; in assay [2], -16.6%; in assay [3], -8.65%; in assay [4], -11.9%; in assay [5], -8.1%; in assay [6], 3.65%.
As to `Cc1c(O)cccc1C(=O)C[n+]1ccccc1`, the growth inhibition is 3.85% in assay [1]; -8% in assay [2]; 10.8% in assay [3]; -24.9% in assay [4]; -6.9% in assay [5]; 1.25% in assay [6].
For the compound `CCCCCOP(=O)(OCCCCC)C(c1ccccc1)c1ccccc1`, the growth inhibition in assay [1] is 1%; in assay [2], -44.9%; in assay [3], -4.15%; in assay [4], -33.4%; in assay [5], 9.5%; in assay [6], -11.9%.
Turning to `CCOC(=O)/C(Cc1nc2ccccc2[nH]c1=O)=N\O`, the growth inhibition was -0.5% in assay [1]; 9.95% in assay [2]; 5.65% in assay [3]; 50.4% in assay [4]; -4.45% in assay [5]; 7.7% in assay [6].
Regarding `COc1ccc(-c2cc(N)c3c(c2O)C(=O)c2c(N)ccc(O)c2C3=O)cc1`, the growth inhibition in assay [1] is 13.3%; in assay [2], 4.75%; in assay [3] it was 4.75%; in assay [4] it was -23.6%; in assay [5], -4.65%; in assay [6], 9.25%.
On to `c1ccc2cc(C3OCC4(CCC4)CO3)ccc2c1`, for which the growth inhibition in assay [1] was 11.6%; in assay [2] it was -1.35%; in assay [3] it was 3.1%; in assay [4] it was -26.8%; in assay [5], 24.8%; in assay [6], -6.9%.
Regarding `COC(=O)C12OCC34C(CC5C(C)CC(=O)C(O)C5(C)C3C(O)C1O)OC(=O)C(OC(C)=O)C24` (configuration not stated), the growth inhibition in assay [1] is 31.2%; in assay [2], 44.4%; in assay [3], 11.6%; in assay [4] it was 36%; in assay [5], 24.2%; in assay [6], 31.6%.
Turning to `O=C(OCCNC1CCCCC1)c1ccc([N+](=O)[O-])cc1`, the growth inhibition in assay [1] is 8.85%; in assay [2] it was 2.5%; in assay [3] it was 1.45%; in assay [4] it was -43.5%; in assay [5], -4.5%; in assay [6], 11.3%.
Consider `Cc1cc(O)c(/C=N/C(=S)Nc2ccccc2)c(=O)o1`, for which the growth inhibition was -20.4% in assay [1]; -48.8% in assay [2]; -24.1% in assay [3]; -8.65% in assay [4]; -48.2% in assay [5]; -39% in assay [6].
On to `O=C1CCC2=C3C4CCCC5OC6CC(=O)CCC6=C(C6CCCC(OC2C1)C36)C54` (configuration not stated), for which the growth inhibition in assay [1] is 5.5%; in assay [2] it was -2.15%; in assay [3], 6.55%; in assay [4] it was 11.2%; in assay [5] it was 25.6%; in assay [6] it was 17.4%.
For `C=C(C)CCCCCCCCC`, the growth inhibition in assay [1] is -4.8%; in assay [2], -5.8%; in assay [3], 17.6%; in assay [4], 1.4%; in assay [5], 3%; in assay [6] it was -3.25%.
With `COc1ccc(C2c3cc4c(cc3OC(C)(OC)C2C)OCO4)c(OC)c1OC` (configuration not stated), the growth inhibition in assay [1] is -1.5%; in assay [2] it was 5.8%; in assay [3], -4.75%; in assay [4], -19%; in assay [5], -3.6%; in assay [6], 22.1%.
With `COc1ccc2ccccc2c1C(=O)/C=C/c1ccccc1`, the growth inhibition in assay [1] is 35%; in assay [2] it was 33.6%; in assay [3], 38.9%; in assay [4], 47.8%; in assay [5], 58.8%; in assay [6] it was 39.4%.
For `CCOC(=O)/C=C\C(=O)O.[Mn]`, the growth inhibition in assay [1] was -16.2%; in assay [2], -21.4%; in assay [3], -7.65%; in assay [4] it was -22.9%; in assay [5], -31%; in assay [6], -33.5%.
With `Cc1cc(/C=C\[N+](=O)[O-])c(C)c2c1oc1ccccc12`, the growth inhibition in assay [1] is -10.8%; in assay [2] it was -2.55%; in assay [3], 2.1%; in assay [4] it was 4.75%; in assay [5] it was 2.4%; in assay [6] it was -7.05%.
For the compound `CCCCOC(=O)NC(=O)c1cc2cc(I)cc(I)c2oc1=O`, the growth inhibition was 3.45% in assay [1]; 5.8% in assay [2]; -7.75% in assay [3]; -50.2% in assay [4]; -10.6% in assay [5]; 17.6% in assay [6].
